Results taken from PubChem BioAssay (NCI).
The panel holds about 83,000 compounds, 20% with a hit somewhere; the sample as a whole holds those more often.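 Method: cells in 96-well plates; compound added at one concentration; 48 h incubation; percent growth measured; values under 10 scored active.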 Unmarked numbers belong to inactive results. Active and inactive are the calls of the source.

system: K-562 leukemia; assay: NCI-60 one-dose screen, 48 h (100 = growth as untreated, 0 = no growth, -100 = all killed); conditions: 10 µM unless noted

For `C[C@]12CC[C@@H]3c4cc(O)c(O)cc4CC[C@H]3[C@@H]1CC[C@@H]2O`, the growth was 7.32% (active).
With `COc1cc(C(=O)OCCCCCCCCCCC[P+](c2ccccc2)(c2ccccc2)c2ccccc2)ccc1O` the growth was -37.8% (active).
`COc1ccc(-c2cn[nH]c2-c2cc(OC)c3c(c2)OCCO3)cc1` was tested, and the growth was 9.59% (active).
In the case of `CC[C@H](C)[C@H]1NC(=O)[C@@H](N[C@](C)(O)[C@@H](N)CC(C)C)[C@@H](C)OC(=O)[C@H](Cc2ccc(OC)cc2)N(C)C(=O)[C@@H]2CCCN2C(=O)[C@H](CC(C)C)NC(=O)[C@@H](C)C(=O)[C@H](C(C)C)OC(=O)C[C@@H]1O`, the growth is reported as 2.2% (active).
In the case of `COc1ccccc1CNCCCN1C(=O)c2ccc3c4c(ccc(c24)C1=O)C(=O)N(CCCNCCCCNCCCCN)C3=O`, the growth is reported as 7.51% (active).
For `COc1cc2nc(N3CCC[C@@H](NC4=CC(=O)c5ccccc5C4=O)C3)nc(N)c2cc1OC`, the growth was -47.1% (active).
In the case of `COc1ccc(/C=C2\CCCC3=C2NC(C)=NC3c2ccc(OC)c(OC)c2)cc1OC` (stereo not drawn), the growth is reported as 5.92% (active).

Compared with `CCCOC(=O)C1(O)CCCC1`, `NC(=O)NC(=O)/C=C/C(=O)OCCCl` is lower in growth: 110% for the first, 94.4% for the second.

Going from `COC1=CC(c2ccc[nH]2)=N/C1=C\c1[nH]c(C)c(C(=O)CCCCC(=O)NCc2ccccc2)c1C` to `O=C(CCCn1c(=O)c2sc3ccccc3c2n2nnc(-c3ccccc3)c12)NCCc1cnc[nH]1`, the growth rises from 74.5% to 82.6%.

Going from `O=C(NNC(=S)Nc1ccccc1)c1ccccn1` to `O=C(CNc1ccc(Cl)cc1)Nc1ccc(-c2nc3ccccc3s2)cc1`, the growth falls from 28.6% to 11.9%.

Going from `COc1cc(NC(=O)CCl)ccc(=O)c1` to `COc1cc(OC)c(C(=O)/C=C/c2ccc(C(F)(F)F)cc2)c(OC)c1`, the growth falls from 75.2% to 32.3%.

First: COc1ccc(S(=O)(=O)N2CCN(c3cc4c(cc3F)c(=O)c(C(=O)O)cn4C3CC3)CC2)c(OC)c1
Second: Cc1cc(C)c(S(=O)(=O)N2CCN(c3cc4c(cc3F)c(=O)c(C(=O)O)cn4C3CC3)CC2)c(C)c1
The growth of the first is higher: 89.1% for the first, 63.5% for the second.

Going from `COc1ccc(Cn2cc(COc3cc(/C=C/C(=O)c4cc(OC)c(OC)c(OC)c4)ccc3OC)nn2)cc1` to `COc1ccc(C(=O)/C=C/c2cc(C(=O)c3cc(OC)c(OC)c(OC)c3)ccc2OC)cc1`, the growth rises from 12% to 12.8%.

First: CC(C(=O)n1cc(-c2ccccc2)c(-c2ccccc2)c1)c1ccccc1 (stereo not drawn)
Second: O=S(=O)(c1ccccc1)n1ccc(-c2ccc3c(c2)CCO3)n1
The growth of the first is higher: 104% for the first, 56.1% for the second.

Going from `C=CCOc1cccc(/C=C/C(=O)c2sc(Nc3cccnc3)nc2C)c1` to `Cc1nc(Nc2cccnc2)sc1C(=O)/C=C/c1ccc(F)cc1`, the growth falls from 28.9% to 11.4%.

First: CCC1CCc2nc3sc(C(=O)Nc4cccc(C)c4)c(N)c3cc2C1 (stereo not drawn)
Second: Cc1cccc(NC(=O)c2sc3nc4c(cc3c2N)CCCC4)c1
The growth of the first is higher: 35.8% for the first, 17.8% for the second.

Going from `CC(C)C[C@H](NC(=O)Cn1ccc(NCc2ccccc2)cc1=O)B(O)O` to `O=C(CCl)NCCNc1nccc(Nc2ccc(S(=O)(=O)Nc3ccccn3)cc2)n1`, the growth rises from 15.6% to 17%.

First: CCNC(=O)C1CCCN1C(=O)C(CCCN=C(N)N)NC(=O)C(CC(C)C)NC(=O)C(CC(C)C)NC(=O)C(Cc1ccc(O)cc1)NC(=O)C(CO)NC(=O)C(Cc1c[nH]c2ccccc12)NC(=O)C(Cc1cnc[nH]1)NC(=O)C1CCC(=O)N1 (stereo not drawn)
Second: CC[C@]1(O)C[C@@H]2CN(Cc3c([nH]c4ccccc34)[C@@](C(=O)OC)(c3cc4c(cc3OC)N(C)[C@H]3[C@@](O)(C(=O)OC)[C@H](OC(C)=O)[C@]5(CC)[C@@H]6C[C@@H]6CN6CC[C@]43[C@@H]65)C2)C1
The growth of the first is higher: 73.5% for the first, 11.8% for the second.

First: COC(=O)c1cc(-c2cccs2)c(C#N)c(N)c1C#N
Second: CCOC(=O)[C@H](CSSc1ncnc2cc[nH]c12)NC(=O)[C@@H](C)c1ccc2cc(OC)ccc2c1
The growth of the first is higher: 104% for the first, 13.5% for the second.

Going from `O=C1N=C(c2c(-c3[nH]c(=O)c4ccc(Br)cc4c3O)c(O)c3ccccc3c2O)C(=O)c2cc(Br)ccc21` to `COc1ccc(C2=CC(c3ccc(Oc4ccnc5cc(Cl)ccc45)c(OC)c3)c3c(nc(OC)[nH]c3=O)N2)cc1` (stereo not drawn), the growth rises from 14.3% to 28%.
